Compound activity: PubChem, Johns Hopkins Ion Channel Center
KCNQ2 enhance: potentiators of rat KCNQ2 potassium channel. O88943. CHO-K1 KCNQ2, FluxOR thallium flux fluorescence; hits give high values. B-score at 10 µM. 310,000 tested, 0.54% active;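 active = fluorescence ratio B-score at least 3 SD of library B-scores, with initial fluorescence B-score within 3 of them, cut at about 5.3 in these data; same plate scores as AID 2156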;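 also: B-score of peak minus minimum over baseline fluorescence ratio after K+ and Tl+ stimulus; positive B-score means potentiation of KCNQ2 with more thallium influx and brighter signal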
KCNQ2 inh: KCNQ2 (rat) channel inhibition; B-score at 10 µM; 310,000 tested, 1.1% active; AID 2156; CHO-K1 KCNQ2, FluxOR thallium flux, 20 min; hits give low values;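 active = fluorescence ratio B-score at most minus 3 library SDs, with starting brightness B-score within 2 library SDs, cut at about -5.5 in these data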
Kir21 conf inh: confirmation of mouse Kir2.1 potassium channel inhibitors | Tl flux remaining, % of negative control (hits give low values), % at 10 µM | AID 2032 | Kir2.1-expressing cells, FluxOR thallium flux fluorescence; hits give low values | 2,300 tested, 41% active | shares compounds with KCNQ2 enhance;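 active = Primary-screen hit whose thallium flux fell at least 3 control SD below untreated wells in both duplicates, with normal baseline fluorescence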;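 also: 0% = blank wells without stimulus and 100% = stimulated no-compound controls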
Target sequence (P35561 whole entry, looked up): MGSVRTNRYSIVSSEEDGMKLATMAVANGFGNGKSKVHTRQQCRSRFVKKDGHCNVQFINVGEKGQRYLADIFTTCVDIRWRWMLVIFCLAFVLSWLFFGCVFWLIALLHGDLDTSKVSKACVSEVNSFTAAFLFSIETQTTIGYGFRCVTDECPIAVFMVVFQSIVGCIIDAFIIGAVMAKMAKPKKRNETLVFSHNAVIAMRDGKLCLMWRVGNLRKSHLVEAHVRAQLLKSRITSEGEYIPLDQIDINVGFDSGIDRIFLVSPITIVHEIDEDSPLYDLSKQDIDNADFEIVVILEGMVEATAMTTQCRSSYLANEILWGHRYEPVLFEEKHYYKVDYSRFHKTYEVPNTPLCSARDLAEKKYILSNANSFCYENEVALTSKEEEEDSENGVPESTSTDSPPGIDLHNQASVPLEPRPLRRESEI
HEK293 ctr: alters thallium flux in parental HEK293 cells, Kir2.1 counter-screen; shares compounds with KCNQ2 enhance; FluxOR thallium flux fluorescence; 0% = unstimulated blank wells; FluxOR signal as % of negative control (100 = no effect), % at 10 µM; 2,300 tested, 19% active;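 active = dye signal at least 3 control SD above or below untreated wells in both duplicates, raw fluorescence within 3, either direction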;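 also: percent is based on the flux ratio of peak minus minimum fluorescence over baseline F0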
CHO-K1 ctr: parental CHO-K1 activity in KCNQ2 potentiator counter-screen | shares compounds with KCNQ2 enhance | parental CHO-K1 cells, FluxOR thallium flux fluorescence; zero = vehicle mean+3SD, 100% = vehicle-minus-blank window | activity increase over 3SD of controls, % at 10 µM | 1,200 tested, 43% active | AID 2282;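 active = signal rise of at least 3 SD above the untreated control mean, in both duplicate wells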;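 also: counter screen of KCNQ2 potentiator hits so any rise reflects channel-independent effects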
KCNQ1 pot spec: human KCNQ1 counter-target activity of KCNQ2 potentiators; shares compounds with KCNQ2 enhance; CHO KCNQ1 stable, FluxOR thallium flux fluorescence; beyond 3SD, as % of vehicle-control signal; activation over 3SD threshold, % at 10 µM; 1,200 tested, 28% active; AID 2283;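 active = fluorescence ratio rise of at least 3 SD of vehicle wells above their mean, in both replicate wells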;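 also: 0% = vehicle mean plus 3 SD and 100% = vehicle minus unstimulated blank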
KCNQ2 pot confirm: confirmation of rat KCNQ2 potassium channel potentiators | potentiation, less the hit threshold, % at 10 µM | shares compounds with KCNQ2 enhance | 1,200 tested, 68% active | CHO-KCNQ2 cells, FluxOR thallium flux fluorescence;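 active = fluorescence ratio rising 3 SD or more over the vehicle control mean in both replicates, plus primary screen hit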;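 also: peak minus minimum thallium fluorescence divided by baseline after K/Tl stimulus; 0% = vehicle mean plus 3 SD and 100% = vehicle minus unstimulated blank difference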
Kir21 spec: selectivity of KCNQ2 potentiators: effect on mouse Kir2.1; 1,200 tested, 2% active; shares compounds with KCNQ2 enhance; HEK293 Kir2.1, FluxOR thallium flux fluorescence; activity over 3SD threshold, % at 10 µM;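 active = fluorescence ratio rise of at least 3 SD above the vehicle-control mean, seen in both replicates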;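 also: 0% = vehicle mean plus 3 SD and 100% = vehicle minus no-stimulus blank window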
KCNQ2 W236L MoA: rat KCNQ2 W236L mutant potentiation by KCNQ2 potentiators; shares compounds with KCNQ2 enhance; CHO KCNQ2-W236L, automated patch clamp current; current increase over 3SD of negative controls (%), hits give high values, % at 25 µM; 940 tested, 10% active; AID 2558;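 active = current increase at least 3 SD of the untreated controls above them in both duplicate recordings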
The depositor's hits bear a star; i = inactive; x = no result shown. Only some compounds are listed: those with a hit (about 1.6% of all), similar ones and a draw of the others.

SMILES	KCNQ2 enhance	KCNQ2 inh	Kir21 conf inh	HEK293 ctr	others
CC(C)(C)NCCOCCOc1ccccc1-c1ccccc1	1.74	i	x	x
Cc1ccc(NC(=S)NCc2cccs2)cc1	8.95*	i	i	i	CHO-K1 ctr=-3.4;KCNQ1 pot spec=-11.8;KCNQ2 pot confirm=13.9*;Kir21 spec=-29.3;KCNQ2 W236L MoA=i
O=C(N/N=C/c1ccccn1)c1cc(-c2ccc(Br)cc2)nc2ccccc12	4.84	i	x	x
CCn1c(CNc2ccc(Cl)cc2)nnc1SCc1ccccc1	x	i	63.0%*	i
COc1ccc(-n2ncc(C(C)NS(=O)(=O)c3cc(F)ccc3C)c2C)cc1 (stereo unspecified)	x	i	x	x
CO/N=C/c1ccc(Sc2ccc(C)cc2)c([N+](=O)[O-])c1	0.8	i	x	x
CC1=NOC(=O)/C1=C/c1ccc(O)cc1	1.87	i	x	x
S=c1nc(-c2ccccc2)[nH]c2ccc(Br)cc12	28.6*	i	i	i	CHO-K1 ctr=-74.3;KCNQ1 pot spec=20.9*;KCNQ2 pot confirm=66.0*;Kir21 spec=-18.4;KCNQ2 W236L MoA=i
COC(=O)CNC(=O)C1CCN(S(=O)(=O)c2cnc[nH]2)CC1	x	i	x	x
O=C(COc1ccc(Br)cc1Cl)NC1CCCCC1	0.71	i	x	x
COc1ccc(CN(C)CC2CCCN(CCc3ccc(F)cc3)C2)cc1OC (stereo unspecified)	x	i	62.0%*	i
Cc1nn(C)cc1/C=C1\SC(=S)NC1=O	0.35	i	x	x
CCCCOCCCNc1ncnc2c1[nH]c1ccccc12	x	i	44.5%*	i
Oc1c(Br)cc(Br)cc1C=Nc1ccc2[nH]ncc2c1	14.1*	i	i	i	CHO-K1 ctr=11.3*;KCNQ1 pot spec=-21.6;KCNQ2 pot confirm=19.7*;Kir21 spec=-33.5;KCNQ2 W236L MoA=10.3%*
OCCCCNCc1ccc(OCc2ccc(Cl)cc2Cl)cc1	x	i	33.0%*	i
COc1ccc2oc(C(=O)OCC(=O)NC3CCCCC3)c(C)c2c1	x	i	x	x
CCC(C(=O)OCC(=O)Nc1cccc(OC)c1)c1ccccc1 (stereo unspecified)	x	i	x	x
Cc1ccc(C(C)NC(=O)C2CCCO2)cc1C (stereo unspecified)	0.75	i	x	x
O=C(NCc1ccccc1OC(F)(F)F)C1CCC(=O)N(Cc2cccc(F)c2)C1 (stereo unspecified)	x	i	x	x
CN(C)CCC(=O)C(Cc1ccccc1)c1ccccc1 (stereo unspecified)	x	i	x	x
Cc1ccc2c(c1)cc(CN(Cc1cccs1)C(=O)c1ccco1)c1nnnn12	1.76	i	x	x
O=C(CCc1nnc2n(CCc3ccccc3)c(=O)c3ccccc3n12)NCCCN1CCCCC1	1.16	i	x	x
Cc1ccc(C(=O)NCCC(=O)NCc2ccco2)cc1	0.01	i	x	x
NC(=O)C1CCN(Cc2cccc(OCc3ccccc3)c2)CC1	0.01	i	x	x
O=C1CCC(C(=O)N2CCCC(N3CCN(c4cccc(C(F)(F)F)c4)CC3)C2)=NN1 (stereo unspecified)	0.07	i	x	x
SMILES	KCNQ2 enhance	KCNQ2 inh	Kir21 conf inh	HEK293 ctr	others
NC(=NC1CCCCC1)NS(=O)(=O)c1ccccc1	x	i	x	x
COc1ccc(Br)cc1S(=O)(=O)N1CC(C)OC(C)C1 (stereo unspecified)	2.86	i	56.5%*	i
Cc1ccccc1NC(=O)C(=O)NNC(=O)COc1ccc2ccccc2c1	6.97*	i	i	248.5%*	CHO-K1 ctr=-4.3;KCNQ1 pot spec=-15.1;KCNQ2 pot confirm=19.9*;Kir21 spec=-21.1;KCNQ2 W236L MoA=i
CCN(CC(=O)NC(=O)NC1CCCCC1)Cc1nc2ccccc2c(=O)[nH]1	10.2*	i	i	i	CHO-K1 ctr=63.4*;KCNQ1 pot spec=16.8*;KCNQ2 pot confirm=33.5*;Kir21 spec=-33.1;KCNQ2 W236L MoA=i
Nc1ccccc1SSc1ccccc1N	x	i	x	x
COc1cccc(CNC(=O)CSCc2cnn(-c3ccccc3)c2-n2cccc2)c1OC	x	i	x	x
Cc1ccc(C)c(N2CC(C(=O)OCC(=O)Nc3cc(C)on3)CC2=O)c1 (stereo unspecified)	x	i	x	x
O=C(CSc1nc(O)cc(=O)n1-c1ccccc1)Nc1ccc2c3c(cccc13)CC2	3.26	i	x	x
CC1CCN(C(=O)COc2ccc3ccccc3c2Br)CC1	16.2*	i	i	i	CHO-K1 ctr=-0.8;KCNQ1 pot spec=-10.9;KCNQ2 pot confirm=31.7*;Kir21 spec=-38.3;KCNQ2 W236L MoA=i
COc1ccccc1CNC(=O)c1sccc1C	x	i	x	x
COc1cc(OC)c(NS(=O)(=O)c2cc(Br)cnc2N)cc1Cl	0.48	i	72.0%*	72.5%*
COCCCNC(=O)CN(c1ccc(F)cc1)S(=O)(=O)c1ccc2c(c1)OCCO2	x	i	x	x
COCc1nnc(NC(=O)c2cccc(NC(=O)c3ccccc3)c2)s1	x	i	x	x
NC1=C(c2ccccc2)C(=O)NC1=O	x	i	x	x
CC1=CC(C)(C)N(C(=O)CSc2nnc(N)s2)c2cc(C)c(C)cc21	1.01	i	x	x
COc1ccc(F)cc1S(=O)(=O)N1CCN(c2ccccn2)CC1	x	i	x	x
CCOc1cc(CNCCO)cc(Br)c1OCc1ccccc1	x	i	i	i
Cc1cc2c3c([nH]c2cc1S(=O)(=O)N1CCC2(CC1)OCCO2)CC(C)(C)CC3=O	5.46*	i	i	62.5%*	CHO-K1 ctr=-2.9;KCNQ1 pot spec=-23.7;KCNQ2 pot confirm=-11.1;Kir21 spec=-26.9
CCOC(=O)Cn1c(=N)n(CCOc2ccc(Br)cc2)c2ccccc21	x	i	36.0%*	i
N#C/C(=C\c1ccc(-c2cccc([N+](=O)[O-])c2)o1)C(=O)Nc1nc(-c2cccs2)cs1	6.77*	i	i	i	CHO-K1 ctr=16.7*;KCNQ1 pot spec=-20.0;KCNQ2 pot confirm=-17.5;Kir21 spec=-38.2
Cc1oc(-c2ccc(Cl)cc2)nc1CN1CCC(C(=O)NCCCN2CCOCC2)CC1	0.21	i	x	x
O=c1nc(SCc2c(F)cccc2Cl)nc(-c2ccc(Cl)cc2)[nH]1	2.89	i	x	x
O=C(c1ccc(F)cc1)C1CCN(Cc2ccc(F)cc2)CC1	x	i	x	x
Nc1cc(-c2ccc(Br)cc2)nn1S(=O)(=O)c1cccc2nsnc12	6.94*	i	i	i	CHO-K1 ctr=19.8*;KCNQ1 pot spec=-10.6;KCNQ2 pot confirm=-3.5;Kir21 spec=-42.4
